Measurements taken from PubChem BioAssay AID1159580 (chemical genetic matrix, 2015).
Values joined by “and” are separate entries in the source; they are usually repeats but may differ in a detail not shown here. Identical values can stand only once. Screen size: about 5,500 compounds; about 2,000 (36%) were called active. Another 18% or so got no clear call; they are omitted. Rule as the data show it: active = normalized growth mostly below about 0.91 (no sharp cut-off); inconclusive = no clear call, values can overlap the other calls; inactive = mostly above about 0.92. The list shows a part of the results.

Assay: chemical genetic growth profiling, strain panel (AID 1159580);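 also: tested at 20 µM; growth read once vehicle control cultures reached saturation at 30 °C; 1 = growth at the plate median or of vehicle wells; lower values mean less growth of the strain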
Settings: growth OD

Measured: normalized growth

COCCc1ccc(OCC(O)CNC(C)C)cc1 (stereo unspecified)
inactive: S. cerevisiae deletion strains, locus YJR075W, strain HOC1, stronger effect = lower value 1.01 | S. cerevisiae deletion strains, locus YKL009W, strain mrt4, stronger effect = lower value 1 | S. cerevisiae deletion strains, locus YKL068W, stronger effect = lower value 1.01 | S. cerevisiae deletion strains, locus YKL085W, strain MDH1 (second series), stronger effect = lower value 0.998 | S. cerevisiae deletion strains, locus YKL085W, strain MDH1, stronger effect = lower value 0.998 | S. cerevisiae deletion strains, locus YKL160W, strain elf1, stronger effect = lower value 0.98 | S. cerevisiae deletion strains, locus YKL190W, strain CNB1, stronger effect = lower value 1.01 | S. cerevisiae deletion strains, locus YKR001C, strain vps1, stronger effect = lower value 0.999 | S. cerevisiae deletion strains, locus YKR026C, strain gcn3, stronger effect = lower value 1 | S. cerevisiae deletion strains, locus YKR091W, strain srl3, stronger effect = lower value 0.988 | S. cerevisiae deletion strains, locus YLL001W, strain dnm1, stronger effect = lower value 0.935 | S. cerevisiae deletion strains, locus YLL026W, stronger effect = lower value 0.99 | S. cerevisiae deletion strains, locus YLL041C, strain sdh2, stronger effect = lower value 1 | S. cerevisiae deletion strains, locus YLR027C, strain aat2, stronger effect = lower value 1.02 | S. cerevisiae deletion strains, locus YLR039C, strain RIC1, stronger effect = lower value 0.989 | S. cerevisiae deletion strains, locus YLR058C, strain SHM2, stronger effect = lower value 1.01 | S. cerevisiae deletion strains, locus YLR102C, strain apc9, stronger effect = lower value 1.01 | S. cerevisiae deletion strains, locus YLR113W, strain HOG1, stronger effect = lower value 1.03 | S. cerevisiae deletion strains, locus YLR221C, strain rsa3, stronger effect = lower value 0.955 | S. cerevisiae deletion strains, locus YLR258W, strain gsy2, stronger effect = lower value 1.01 | S. cerevisiae deletion strains, locus YLR262C, strain YPT6 (second series), stronger effect = lower value 1 | S. cerevisiae deletion strains, locus YLR262C, strain YPT6, stronger effect = lower value 1 | S. cerevisiae deletion strains, locus YLR268W, strain sec22, stronger effect = lower value 1.08 | S. cerevisiae deletion strains, locus YLR320W, strain mms22, stronger effect = lower value 0.977 | S. cerevisiae deletion strains, locus YLR330W, strain CHS5, stronger effect = lower value 1.01 | S. cerevisiae deletion strains, locus YLR342W, strain FKS1 (second series), stronger effect = lower value 1.01 | S. cerevisiae deletion strains, locus YLR342W, strain FKS1, stronger effect = lower value 0.993 | S. cerevisiae deletion strains, locus YLR357W, strain rsc2, stronger effect = lower value 0.973 | S. cerevisiae deletion strains, locus YLR370C, strain arc18, stronger effect = lower value 0.99 | S. cerevisiae deletion strains, locus YLR371W, strain rom2, stronger effect = lower value 1.01 | S. cerevisiae deletion strains, locus YLR384C, strain iki3, stronger effect = lower value 0.991 | S. cerevisiae deletion strains, locus YLR418C, strain cdc73, stronger effect = lower value 0.986 | S. cerevisiae deletion strains, locus YML016C, strain PPZ1, stronger effect = lower value 1.01 | S. cerevisiae deletion strains, locus YML032C, strain rad52, stronger effect = lower value 1.03 | S. cerevisiae deletion strains, locus YML120C, strain ndi1, stronger effect = lower value 0.942 | S. cerevisiae deletion strains, locus YML124C, strain tub3, stronger effect = lower value 1.01 | S. cerevisiae deletion strains, locus YMR058W, strain fet3, stronger effect = lower value 0.989 | S. cerevisiae deletion strains, locus YMR078C, strain ctf18, stronger effect = lower value 1.01 | S. cerevisiae deletion strains, locus YMR125W, strain sto1, stronger effect = lower value 0.97 | S. cerevisiae deletion strains, locus YMR129W, stronger effect = lower value 0.996 | S. cerevisiae deletion strains, locus YMR205C, strain PFK2, stronger effect = lower value 0.962 | S. cerevisiae deletion strains, locus YMR223W, strain ubp8, stronger effect = lower value 0.995 | S. cerevisiae deletion strains, locus YMR231W, strain pep5, stronger effect = lower value 0.997 | S. cerevisiae deletion strains, locus YMR263W, strain SAP30, stronger effect = lower value 1.02 | S. cerevisiae deletion strains, locus YMR307W, strain GAS1, stronger effect = lower value 1.02 | S. cerevisiae deletion strains, locus YNL067W, strain RPL9B, stronger effect = lower value 1.02 | S. cerevisiae deletion strains, locus YNL071W, strain lat1, stronger effect = lower value 0.989 | S. cerevisiae deletion strains, locus YNL128W, strain TEP1, stronger effect = lower value 1.01 | S. cerevisiae deletion strains, locus YNL153C, strain GIM3, stronger effect = lower value 1.02 | S. cerevisiae deletion strains, locus YNL175C, strain NOP13, stronger effect = lower value 1.01 | S. cerevisiae deletion strains, locus YNL183C, strain NPR1, stronger effect = lower value 1 | S. cerevisiae deletion strains, locus YNL197C, strain WHI3, stronger effect = lower value 0.984 | S. cerevisiae deletion strains, locus YNL209W, strain ssb2, stronger effect = lower value 0.987 | S. cerevisiae deletion strains, locus YNL224C, strain SQS1, stronger effect = lower value 0.988 | S. cerevisiae deletion strains, locus YNL233W, strain BNI4, stronger effect = lower value 1.01 | S. cerevisiae deletion strains, locus YNL248C, strain rpa49, stronger effect = lower value 0.992 | S. cerevisiae deletion strains, locus YNL250W, strain rad50, stronger effect = lower value 1.01 | S. cerevisiae deletion strains, locus YNL271C, strain bni1, stronger effect = lower value 1.01 | S. cerevisiae deletion strains, locus YNL298W, strain CLA4, stronger effect = lower value 1.02 | S. cerevisiae deletion strains, locus YNL307C, strain MCK1, stronger effect = lower value 1.02 | S. cerevisiae deletion strains, locus YNL322C, strain KRE1 (second series), stronger effect = lower value 0.98 | S. cerevisiae deletion strains, locus YNL322C, strain KRE1, stronger effect = lower value 1 and 0.99 | S. cerevisiae deletion strains, locus YNR049C, strain mso1, stronger effect = lower value 0.978 | S. cerevisiae deletion strains, locus YNR052C, strain pop2, stronger effect = lower value 1.01 | S. cerevisiae deletion strains, locus YOL006C, strain TOP1, stronger effect = lower value 1.07 | S. cerevisiae deletion strains, locus YOL012C, strain htz1 0.79 | S. cerevisiae deletion strains, locus YOL147C, strain pex11, stronger effect = lower value 1.01 | S. cerevisiae deletion strains, locus YOR001W, strain rrp6, stronger effect = lower value 1.03 | S. cerevisiae deletion strains, locus YOR061W, strain CKA2, stronger effect = lower value 1.01 | S. cerevisiae deletion strains, locus YOR069W, strain VPS5, stronger effect = lower value 1.01 | S. cerevisiae deletion strains, locus YOR070C, strain gyp1, stronger effect = lower value 0.995 | S. cerevisiae deletion strains, locus YOR080W, strain dia2, stronger effect = lower value 0.985 | S. cerevisiae deletion strains, locus YOR083W, strain WHI5 (second series), stronger effect = lower value 0.999 | S. cerevisiae deletion strains, locus YOR083W, strain WHI5, stronger effect = lower value 0.981 | S. cerevisiae deletion strains, locus YOR106W, strain vam3, stronger effect = lower value 0.957 | S. cerevisiae deletion strains, locus YOR136W, strain idh2, stronger effect = lower value 1.01 | S. cerevisiae deletion strains, locus YOR144C, strain elg1, stronger effect = lower value 1.01 | S. cerevisiae deletion strains, locus YOR184W, strain ser1, stronger effect = lower value 1.02 | S. cerevisiae deletion strains, locus YOR231W, strain MKK1, stronger effect = lower value 1.03 | S. cerevisiae deletion strains, locus YOR265W, strain rbl2, stronger effect = lower value 0.995 | S. cerevisiae deletion strains, locus YOR270C, strain vph1, stronger effect = lower value 0.975 | S. cerevisiae deletion strains, locus YOR290C, strain snf2, stronger effect = lower value 0.91 | S. cerevisiae deletion strains, locus YOR316C, strain cot1, stronger effect = lower value 1.01 | S. cerevisiae deletion strains, locus YPL051W, strain arl3, stronger effect = lower value 1 | S. cerevisiae deletion strains, locus YPL055C, strain LGE1, stronger effect = lower value 0.989 and 1.01 | S. cerevisiae deletion strains, locus YPL078C, strain atp4, stronger effect = lower value 0.978 | S. cerevisiae deletion strains, locus YPL106C, strain sse1, stronger effect = lower value 0.971 | S. cerevisiae deletion strains, locus YPL240C, strain hsp82, stronger effect = lower value 0.992 | S. cerevisiae deletion strains, locus YPL241C, strain CIN2, stronger effect = lower value 1 and 0.974 | S. cerevisiae deletion strains, locus YPL256C, strain CLN2, stronger effect = lower value 1.1 | S. cerevisiae deletion strains, locus YPR119W, strain clb2, stronger effect = lower value 1.02 | S. cerevisiae deletion strains, locus YPR141C, strain kar3, stronger effect = lower value 1.02 | S. cerevisiae deletion strains, locus YPR163C, strain tif3, stronger effect = lower value 1.02 | S. cerevisiae deletion strains, locus YPR167C, strain met16, stronger effect = lower value 1.01 | S. cerevisiae deletion strains, strain wtn01, stronger effect = lower value 1.05 | S. cerevisiae strains, strain wild type, stronger effect = lower value 1.01
